# According to publication PMC5540273 (PLoS ONE, 2017):
# Tested on: LIMK1
# Conditions: concentration: 1 μM, replicates: in singlicate; n = 1
# 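Further: KINOMEscan kinase panel screen.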
row,Structure (SMILES),%Inh
1,CN1C(=O)C(Nc2ccc(Cl)c(C(=O)O)c2)=C(c2ccc(Cl)cc2)C1=O [SB-404290],7%
2,Cc1nnc(-c2ccc3occ(-c4ccc(S(C)=O)cc4)c3c2)[nH]1 (stereo not shown),0%
3,Clc1cc(Cl)cc(Nc2ccnc(Nc3cc(Cl)cc(Cl)c3)n2)c1 [GSK175726],10%
4,O=C(Nc1ccc2c(c1)OCO2)NC1CCN(c2ccnc(Nc3ccc(F)cc3)n2)C1 (stereo not shown) [GSK1379724],41%
5,CS(=O)(=O)c1ccc(-c2c(-c3ncn[nH]3)sc(N3CCOCC3)c2C#N)cc1,0%
6,COc1ccc(C2=C(Nc3cccc(C(=O)O)c3)C(=O)NC2=O)cc1 [SB-390765],100%
7,CS(=O)(=O)c1ccc(-c2nc3n(c2-c2ccncc2)CCC3)cc1 [SKF-105942],19%
8,C[C@@H]1CCCCN1c1cc(-c2ccc3c(N)n[nH]c3c2)nc(N)n1 [GSK2258759],0%
9,COc1ccc2nc(-c3cccc(C)n3)nc(Nc3ccncc3)c2c1 [GSK204919],20%
10,O=S(=O)(c1ccc(-c2ccnc3[nH]ccc23)cc1)N1CCCC1 [GSK846226],7%
11,Cn1ccc2ncnc(Oc3ccc(NC(=O)Nc4ccccc4)cc3)c21,1%
12,Cc1ccc(C(=O)Nc2ccc(Nc3ccnc4cc(-c5ccccn5)ccc34)cc2O)cc1.Cl [GW440146],0%
13,COc1ccc(CNC(=O)NC2CCN(c3ccnc(Nc4cc(OC)c(OC)c(OC)c4)n3)C2)cc1 (stereo not shown) [GSK1379748],0%
14,Cc1cc(-c2ccc3c(c2)CC[C@@H](N[C@@H](C)c2ccccc2)C3)cnc1N.Cl [GW412617],0%
15,Cl.O=C(Nc1cccc(-c2nn3ncccc3c2-c2ccnc(Nc3cccnc3)n2)c1)c1c(F)cccc1F [GSK312879],2%
16,COC(=O)c1c(-c2ccccc2)c2cc(OC)ccc2c(=O)n1Cc1ccccc1,0%
17,O=C(Nc1n[nH]c2nc(-c3nccs3)c(Br)cc12)C1CC1 [SB-742251],0%
18,COc1cc(Nc2nccc(N3CCC(NC(=O)Nc4cc(C)ccc4C)C3)n2)cc(OC)c1OC (stereo not shown) [GSK1379762],20%

row,Structure (SMILES),%Inh
1,COc1cccc(NC(=O)NC2CCN(c3ccnc(Nc4ccc(F)cc4)n3)C2)c1 (stereo not shown) [GSK1379721],0%
2,Cl.Oc1ccc(-c2nc(-c3ccccc3)[nH]c2-c2ccncc2)cc1 [SB-428218],0%
3,Cc1ccc(-c2cc(-c3c[nH]nc3-c3ccccn3)ccn2)cc1 [GW684088],0%
4,Nc1ncnc2[nH]c(-c3ccccc3)nc12 [AH5015],15%
5,O=C(Nc1n[nH]c2cc(-c3cccc(F)c3F)ccc12)C1CC1 [SB-733894],0%
6,Cc1ccc(NC(=O)Nc2cc(C(C)(C)C)nn2-c2ccccc2)cc1 [GSK1014915],5%
7,Cc1cccc(-c2nc(C)cc(Nc3ccncc3)n2)n1 [GSK257997],11%
8,Cn1cncc1-c1ccc2ncnc(Nc3ccc(OCc4ccccc4)cc3)c2c1 [GW320571],18%
9,CCn1c(-c2ccccn2)nc2cnccc21 [SB-736398],13%
10,Cc1c(Cn2ccn3c(=O)cc(N4CCOCC4)nc23)cccc1C(F)(F)F [GSK2289044],0%
11,O=C(O)COc1ncnc2cc(-c3ccc4[nH]ncc4c3)sc12,0%
12,O=C(Nc1ccccc1)Nc1cccc(Oc2ccc3nccn3n2)c1,0%
13,Cc1ccccc1-n1cnc2c(N)ncnc21 [SKF-97510],16%
14,CC(=O)Nc1nc2cnc(Nc3cc(NC(=O)c4cccc(CCC#N)c4)ccc3C)nc2s1,0%
15,CC1=C(C(=O)Nc2cc3cn[nH]c3cc2F)C(c2ccc(C(F)(F)F)cc2)CC(=O)N1 (stereo not shown) [GSK429286],0%
16,COc1ccc(Nc2nccc(-c3cccc(NC(=O)c4cc5cc(F)ccc5[nH]4)c3)n2)cc1 [GSK1229782],0%
17,O=C1NC(=O)C(N2CCc3ccccc32)=C1c1ccccc1Cl [SB-373598],21%

# Tested on: LIMK2
# Conditions: concentration: 1 μM, replicates: in singlicate; n = 1
row,Structure (SMILES),%Inh
1,CN1C(=O)C(Nc2ccc(Cl)c(C(=O)O)c2)=C(c2ccc(Cl)cc2)C1=O [SB-404290],0%
2,Cc1nnc(-c2ccc3occ(-c4ccc(S(C)=O)cc4)c3c2)[nH]1 (stereo not shown),0%
3,Clc1cc(Cl)cc(Nc2ccnc(Nc3cc(Cl)cc(Cl)c3)n2)c1 [GSK175726],31%
4,O=C(Nc1ccc2c(c1)OCO2)NC1CCN(c2ccnc(Nc3ccc(F)cc3)n2)C1 (stereo not shown) [GSK1379724],0%
5,CS(=O)(=O)c1ccc(-c2c(-c3ncn[nH]3)sc(N3CCOCC3)c2C#N)cc1,3%
6,COc1ccc(C2=C(Nc3cccc(C(=O)O)c3)C(=O)NC2=O)cc1 [SB-390765],0%
7,CS(=O)(=O)c1ccc(-c2nc3n(c2-c2ccncc2)CCC3)cc1 [SKF-105942],0%
8,C[C@@H]1CCCCN1c1cc(-c2ccc3c(N)n[nH]c3c2)nc(N)n1 [GSK2258759],19%
9,COc1ccc2nc(-c3cccc(C)n3)nc(Nc3ccncc3)c2c1 [GSK204919],3%
10,O=S(=O)(c1ccc(-c2ccnc3[nH]ccc23)cc1)N1CCCC1 [GSK846226],21%
11,Cn1ccc2ncnc(Oc3ccc(NC(=O)Nc4ccccc4)cc3)c21,1%
12,Cc1ccc(C(=O)Nc2ccc(Nc3ccnc4cc(-c5ccccn5)ccc34)cc2O)cc1.Cl [GW440146],2%
13,COc1ccc(CNC(=O)NC2CCN(c3ccnc(Nc4cc(OC)c(OC)c(OC)c4)n3)C2)cc1 (stereo not shown) [GSK1379748],0%
14,Cc1cc(-c2ccc3c(c2)CC[C@@H](N[C@@H](C)c2ccccc2)C3)cnc1N.Cl [GW412617],0%
15,Cl.O=C(Nc1cccc(-c2nn3ncccc3c2-c2ccnc(Nc3cccnc3)n2)c1)c1c(F)cccc1F [GSK312879],0%
16,COC(=O)c1c(-c2ccccc2)c2cc(OC)ccc2c(=O)n1Cc1ccccc1,0%
17,O=C(Nc1n[nH]c2nc(-c3nccs3)c(Br)cc12)C1CC1 [SB-742251],0%
18,COc1cc(Nc2nccc(N3CCC(NC(=O)Nc4cc(C)ccc4C)C3)n2)cc(OC)c1OC (stereo not shown) [GSK1379762],15%

row,Structure (SMILES),%Inh
1,COc1cccc(NC(=O)NC2CCN(c3ccnc(Nc4ccc(F)cc4)n3)C2)c1 (stereo not shown) [GSK1379721],5%
2,Cl.Oc1ccc(-c2nc(-c3ccccc3)[nH]c2-c2ccncc2)cc1 [SB-428218],0%
3,Cc1ccc(-c2cc(-c3c[nH]nc3-c3ccccn3)ccn2)cc1 [GW684088],17%
4,Nc1ncnc2[nH]c(-c3ccccc3)nc12 [AH5015],0%
5,O=C(Nc1n[nH]c2cc(-c3cccc(F)c3F)ccc12)C1CC1 [SB-733894],0%
6,Cc1ccc(NC(=O)Nc2cc(C(C)(C)C)nn2-c2ccccc2)cc1 [GSK1014915],0%
7,Cc1cccc(-c2nc(C)cc(Nc3ccncc3)n2)n1 [GSK257997],19%
8,Cn1cncc1-c1ccc2ncnc(Nc3ccc(OCc4ccccc4)cc3)c2c1 [GW320571],11%
9,CCn1c(-c2ccccn2)nc2cnccc21 [SB-736398],0%
10,Cc1c(Cn2ccn3c(=O)cc(N4CCOCC4)nc23)cccc1C(F)(F)F [GSK2289044],0%
11,O=C(O)COc1ncnc2cc(-c3ccc4[nH]ncc4c3)sc12,0%
12,O=C(Nc1ccccc1)Nc1cccc(Oc2ccc3nccn3n2)c1,0%
13,Cc1ccccc1-n1cnc2c(N)ncnc21 [SKF-97510],15%
14,CC(=O)Nc1nc2cnc(Nc3cc(NC(=O)c4cccc(CCC#N)c4)ccc3C)nc2s1,0%
15,CC1=C(C(=O)Nc2cc3cn[nH]c3cc2F)C(c2ccc(C(F)(F)F)cc2)CC(=O)N1 (stereo not shown) [GSK429286],0%
16,COc1ccc(Nc2nccc(-c3cccc(NC(=O)c4cc5cc(F)ccc5[nH]4)c3)n2)cc1 [GSK1229782],12%
17,O=C1NC(=O)C(N2CCc3ccccc32)=C1c1ccccc1Cl [SB-373598],15%
